In PubChem BioAssay (NCI):
The panel holds about 79,000 compounds, 15% with a hit somewhere; the sample as a whole holds those more often. A number with no mark means an inactive call. Cut-off read from the data, not from the text of the source: active = growth inhibition above about 70%; inactive = the rest.

experiment: NCI Yeast Anticancer Drug Screen. Data for the rad50 strain (AID 155);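 note: 0% = growth of vehicle-only cultures of the same strain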; settings: S. cerevisiae rad50 strain growth inhibition; at 50.0 µM; hits give high values
Procedure, shortened: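 Relative growth inhibition (compound vs vehicle) was measured in yeast with a defined repair-gene alteration.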

Row | Structure (SMILES) | growth inhibition
1 | O=C(N/N=C/C=C/c1ccccc1)NNC(=O)c1cc([N+](=O)[O-])cc([N+](=O)[O-])c1 | 31%
2 | N#CC(=C1C=CC(=NOC(=O)c2ccccc2)C=C1)c1ccccc1 | -0.75%
3 | CC(=O)C(CCCCCCCCCCC(C(C)=O)C(C)=O)C(C)=O | -9.3%
4 | CN(C)CCCN1CCC2(CCC(C(C)(C)C)CC2)CC1 | 40%
5 | O=S(=O)(O)Cc1cccc2ccccc12 | 38%
6 | CC(=O)C1CC(CCC2([N+](=O)[O-])CCC(C)(O)C(C(C)=O)C2)([N+](=O)[O-])CCC1(C)O (stereo not given) | 3.3%
7 | CCC1CN1C(=O)c1cc(C(=O)N2CC2CC)cc(C(=O)N2CC2CC)c1 (stereo not given) | 3.2%
8 | CN(C)CCNCCN | 4%
9 | C[CH2][Sn]([CH2]C)([N](c1ccccn1)c1ccccn1)[N](c1ccccn1)c1ccccn1 | -1.75%
10 | Brc1ccc(/C=C/c2ccnnc2)cc1 | 41.5%
11 | C1OC2OC3OCOC3C2O1 (stereo not given) | 16.4%
12 | C/C(O)=C(/C=NC(=S)c1ccncc1)C(=O)Nc1ccccc1 | -36.8%
13 | O=C(O)CCNC(=O)c1ccccc1O | -41.5%
14 | [N-]=[N+]=Nc1cc(=O)n(-c2ccccc2)c2ccccc12 | -17.2%
15 | CC(=O)Nc1ccc2c(c1)Cc1cccc(O)c1-2 | 0.65%
16 | Cc1ccc(S(=O)(=O)[N-]C2C(=O)c3ccccc3C(=O)C2[n+]2cccc(C(N)=O)c2)cc1 (stereo not given) | -1.75%
17 | O=C(CC(C(=O)c1ccc(F)cc1)c1ccsc1)c1cccs1 (stereo not given) | 13.8%
18 | CCOCCOCCOC(=O)C(C)O (stereo not given) | 14.7%
19 | CNC(=O)CCCCC(=O)NC | -5.65%
20 | C#CCN(N=O)C(=O)NC(CCCCNC(=O)OCc1ccccc1)C(=O)OCc1ccccc1 (stereo not given) | -8.65%

Row | Structure (SMILES) | growth inhibition
21 | O=S(=O)(SSS(=O)(=O)c1ccc(Cl)c(Cl)c1)c1ccc(Cl)c(Cl)c1 | 7.8%
22 | O=C(O)C(c1ccc(-c2ccccc2)cc1)C1CCCCC1 (stereo not given) | 47.9%
23 | CC(=O)OC(Cn1cncn1)(Cn1cncn1)c1ccc(Cl)cc1Cl | 43.6%
24 | CCO/C(O)=c1/s/c(=C2/SC(=S)N(c3ccc(C)cc3)C2=O)n(-c2ccccc2)c1=N | -3.8%
25 | O=C(N/N=C1\C(=O)N(c2nccs2)C(=O)C(=O)C1c1nc2ccccc2s1)c1ccccc1O (stereo not given) | 23.1%
26 | CCNC(=O)CCN(C(=O)O)S(=O)(=O)c1ccc(NC(=O)c2ccccc2)cc1 | -23.2%
27 | C[C@]1(CO)[C@H]2CC[C@@]34C=C[C@@](CO)(CC[C@H]3[C@]2(C)CC[C@H]1O)C4 | 5.45%
28 | NC(N)=N/N=C/c1c(-c2ccc(Cl)cc2)nc2n1CCS2 | -36.6%
29 | O=C(Nc1ccc(Cl)cc1)/C(Cc1cccc[n+]1[O-])=N\Nc1ccc([N+](=O)[O-])cc1[N+](=O)[O-] | -19.4%
30 | CNC(=O)c1ccccc1CC(O)c1ccccc1 (stereo not given) | -7.95%
31 | C=C(C)/C=N/NS(=O)(=O)c1ccc(C)cc1 | -14.6%
32 | CCOC(=O)Nc1nc(-c2ccc(Br)cc2)cs1 | -11.5%
33 | C=C1C(=O)O[C@@H]2C[C@]3(C)[C@@H](C[C@H]12)[C@](C)(O)CC[C@@H]3O | 5.65%
34 | CN(C)c1ccc(/C=C(\NC(=O)c2ccccc2)C(=O)NC(CC(=O)O)C(=O)O)cc1 (stereo not given) | 10.2%
35 | NCc1c(C(N)=O)ncn1Cc1ccccc1 | -0.95%
36 | COC1OC(CO)C(O)C(O)C1Br (stereo not given) | 19.8%
37 | CCOC(=O)c1ccc(CSc2ccc(N)cc2)c([N+](=O)[O-])c1 | -0.6%
38 | O=CCCC1CCCCC1 | 4.75%
39 | Br/C=C\Br | -2.85%
40 | Nc1cccc(C(F)(F)F)c1[N+](=O)[O-] | -8.25%
